Results on eight compounds are retold here after PubChem BioAssay AID2238 (Southern Research Specialized Biocontainment Screening …, 2010).

Molecules are shown by their SMILES. Calls of active or inactive are those of the source. The rule behind the calls is not given here.

The assay is described as follows: antiviral protection of cells from WNV – synthesized analogs, SAR follow-up (AID 2238). The following applies: West Nile virus CPE inhibition in cells; max CPE inhibition: measured here: maximum CPE inhibition observed, at 40 µM, stronger effect = higher value unless noted; series mostly up to 40 µM; CPE inhibition: at the top concentration.
Take `O=C(CSc1nc2ccccc2c(=O)n1-c1ccccc1F)Nc1ccc2c(c1)CCC2`: the max CPE inhibition was 71.6% [measured here: maximum CPE inhibition observed, at 20 µM, stronger effect = higher value].

Turning to `CN(C)CCCNC(=S)N1CCN(c2nc(-c3ccccc3)cs2)CC1`, the max CPE inhibition was 55.7% [measured here: maximum CPE inhibition observed, at 20 µM, stronger effect = higher value].

For the compound `CCCN1CCN(CCCNC(=O)c2cc3c(s2)-c2c(C)cccc2OC3)CC1`, the max CPE inhibition was 42.7% [measured here: maximum CPE inhibition observed, at 10 µM, stronger effect = higher value].

`OC1c2cc(Br)ccc2N=C2CCCN21` (stereo not given) had a max CPE inhibition of 79.7%.

As for `COc1ccc(-c2csc(N(CCCN(C)C)C(=O)c3ccccc3C)n2)cc1`, the max CPE inhibition is 60.8% [measured here: maximum CPE inhibition observed, at 80 µM, stronger effect = higher value].

With `O=C(Nc1nc(-c2ccc(Cl)cc2)cs1)c1ccc(Cl)cc1`, the “CPE inhibition” value is 0.62% (inactive) and the max CPE inhibition was 0.79%.

As to `O=C(CSc1nc2ccccc2c(=O)n1-c1ccc(F)cc1F)Nc1ccc(N2CCOCC2)cc1`, the max CPE inhibition was 58% [measured here: maximum CPE inhibition observed, at 80 µM, stronger effect = higher value].

Regarding `c1ccc2c(c1)CN1CCCC1=N2`, the max CPE inhibition was 2.6% [measured here: maximum CPE inhibition observed, at 80 µM, stronger effect = higher value] and the “CPE inhibition” value is 1.94% [at 80 µM] (inactive).
